{"source": "PubChem BioAssay (Tox21)", "note": "Results filed as inconclusive are left out. A call without a number means that no potency is given here. Calls of active or inactive are those of the source. The call rests on the fitted dose curve; in most records, active means well fitted cell-killing curve with a large enough effect in the repeat runs; inconclusive means weak or mixed curves, or effect the other way; inactive means flat fitted curve, though single readings scatter."}
{"test": "qHTS RealTime-Glo MT Cell Viability Assay in HEK293 cells - 0 hour (AID 1224880); further: top concentration of the series differs between compounds; nearly all actives have a fitted effect of over 45% in size", "settings": "RealTime-Glo luminescence; series mostly up to 76.8 µM", "outline": "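Nonlytic bioluminescent viability monitoring. HEK293 at 600 cells/well with reagent; 5 h settle; compound transfer by pintool; plates held at 37 C and read at set time points.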"}
{"smiles": "c1ccc(CNc2ncnc3c2ncn3C2CCCCO2)cc1", "note": "(configuration not stated)", "Potency": "inactive"}
{"smiles": "CC(C)(C)C1(CCc2ccc(Cl)cc2)CO1", "note": "(configuration not stated)", "Potency": "inactive"}
{"smiles": "O=C1OC[C@H](Cc2cccc(O)c2)[C@H]1Cc1cccc(O)c1", "Potency": "inactive"}
{"smiles": "Nc1ccc(NC(=O)c2ccc(N)cc2)cc1", "Potency": "inactive"}
{"smiles": "O=C(O)CCCc1c[nH]c2ccccc12", "Potency": "inactive"}
{"smiles": "CC[C@@H](CO)NCCN[C@@H](CC)CO", "Potency": "inactive"}
{"smiles": "CC(C)(C)C(O)/C=C/c1ccc2c(c1)OCO2", "note": "(configuration not stated)", "Potency": "inactive"}
{"smiles": "C/C(C=O)=C\\c1ccccc1", "Potency": "inactive"}
{"smiles": "CCO[Si](C)(CCCOCC1CO1)OCC", "note": "(configuration not stated)", "Potency": "inactive"}
{"smiles": "ClC1=C(Cl)C1(Cl)Cl", "Potency": "inactive"}
{"smiles": "Nc1c(Cl)cc(Cl)cc1[N+](=O)[O-]", "Potency": "inactive"}
{"smiles": "COc1ccc(-c2cc(C(F)F)nn2-c2ccc(S(N)(=O)=O)cc2)cc1F", "Potency": "inactive"}
{"smiles": "COC(=O)Nc1nc2ccc(C(=O)C3CC3)cc2[nH]1", "Potency": "inactive"}
{"smiles": "CCCCCCCC/C=C/C(=O)O", "Potency": "inactive"}
{"smiles": "CC(=O)N[C@@H](Cc1ccc(O)cc1)C(=O)O", "Potency": "inactive"}
{"smiles": "Cc1ccc(Nc2c(F)cccc2Cl)c(CC(=O)O)c1", "Potency": "inactive"}
{"smiles": "C=Cc1ccc(OC(C)=O)cc1", "Potency": "inactive"}
{"smiles": "CCCOC(=O)c1c(Cl)c(Cl)c(Cl)c(Cl)c1C(=O)OCCC", "Potency": "inactive"}
{"smiles": "COc1ccc(/C=C/C(=O)c2ccc(OC)cc2OC)cc1", "Potency": "inactive"}
{"smiles": "Nc1ccc(N=Nc2ccc(N)cc2)cc1", "Potency": "inactive"}
{"smiles": "CC1=C2[C@@H]([C@H](C)CC[C@H]2/C=C(\\C)C(=O)O)[C@H](O)C1", "Potency": "inactive"}
{"smiles": "CNCc1ccc(NC(=O)c2c[nH]c3c2C(=O)CCC3)cc1", "Potency": "inactive"}
{"smiles": "O=C1CC[C@@H](C(=O)O)N1", "Potency": "inactive"}
{"smiles": "CCCc1nc2c(C)cc(-c3nc4ccccc4n3C)cc2n1Cc1ccc(-c2ccccc2C(=O)O)cc1", "Potency": "inactive"}
{"smiles": "C=CC(=O)O", "Potency": "inactive"}
{"smiles": "COc1cc(NC(C)CCCN)c2ncccc2c1", "note": "(configuration not stated)", "Potency": "inactive"}
{"smiles": "O=C(O)/C=C/c1ccc(O)c(O)c1", "Potency": "inactive"}
{"smiles": "COc1cc(NS(=O)(=O)c2ccc(N)cc2)nc(C)n1", "Potency": "inactive"}
{"smiles": "CC(=O)NCCO", "Potency": "inactive"}
{"smiles": "COc1cc(OC)c2ccc(=O)oc2c1", "Potency": "inactive"}
{"smiles": "CCCCCc1ccco1", "Potency": "inactive"}
{"smiles": "Nc1nc(-c2ccc([N+](=O)[O-])cc2)cs1", "Potency": "inactive"}
{"smiles": "O=C(C(=O)c1ccco1)c1ccco1", "Potency": "inactive"}
{"smiles": "O=C(Oc1ccccc1)c1ccc2ccccc2c1O", "Potency": "inactive"}
{"smiles": "CC(C(=O)O)c1ccc(C(=O)c2cccs2)cc1", "note": "(configuration not stated)", "Potency": "inactive"}
{"smiles": "O=C(CCS)OCC(COC(=O)CCS)(COC(=O)CCS)COC(=O)CCS", "Potency": "inactive"}
{"smiles": "CCCCCCC(CO)CCCC", "note": "(configuration not stated)", "Potency": "inactive"}
